A short description of assay [1]: qHTS profiling for inhibitors of Plasmodium falciparum (DD2) proliferation (AID 743323). Particulars: lower = more inhibition; at 28.7 µM (top of the series). The procedure, abridged: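 1536-well qHTS; infected RBCs 0.3% parasitemia/2.5% Hct final; cpd 72 h 37 C 5% CO2; lysis buffer + SYBR Green I, o/n RT dark; FI 485/535; norm. to 0.29 uM artemisinin and DMSO, plate-stack corrected.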
(In general: In qHTS, concentration-response curves come from the screen itself.)

Assay [2] in a line: qHTS profiling for inhibitors of Plasmodium falciparum (HB3) proliferation (AID 743324; active means well fitted curve in the direction sought with a large enough effect; an effect the other way counts as inactive or inconclusive;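 further: 100% = DMSO vehicle wells and 0% = artemisinin-treated control wells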). Particulars: Plasmodium falciparum HB3 blood-stage proliferation; at 28.7 µM (top of the series). Put shortly: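 P. falciparum HB3 grown in erythrocytes (0.3% parasitemia, 2.5% hematocrit final) with compound for 72 h at 37 C, 5% CO2. Parasite DNA detected by SYBR Green after saponin/triton lysis overnight; normalized to 0.29 uM artemisinin and DMSO.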

The nature of assay [3]: qHTS profiling of the MIPE4 collection as inhibitors of Plasmodium falciparum (3D7) proliferation (AID 743344).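 Further: scaled between DMSO vehicle wells and 0.29 µM artemisinin as full inhibition.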 Particulars: P. falciparum 3D7 in erythrocytes, SYBR Green DNA fluorescence, 72 h; at 28.5 µM (top of the series) unless noted. The procedure, abridged:
(§1)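 Erythrocytes infected with P. falciparum (0.3% parasitemia, 2.5% hematocrit) incubated with compounds 72 h at 37 C, 5% CO2. Lysis with saponin/Triton buffer containing SYBR Green I, overnight at room temperature in the dark; DNA fluorescence (485/535 nm) normalised to 0.29 uM artemisinin and DMSO.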

A short description of assay [4]: qHTS profiling of the MIPE4 collection as inhibitors of Plasmodium falciparum (DD2) proliferation (AID 743345). Particulars: P. falciparum Dd2 in erythrocytes, SYBR Green DNA, 72 h; at 28.5 µM (top of the series) unless noted. Put shortly: as §1
Assay [5] in a line: qHTS profiling of the MIPE4 collection as inhibitors of Plasmodium falciparum (DD2) proliferation (Rep 2) (AID 743346). Particulars: P. falciparum Dd2 in erythrocytes, SYBR Green DNA, 72 h; at 28.5 µM (top of the series) unless noted. The procedure, abridged:
as §1

A short description of assay [6]: qHTS profiling of the MIPE4 collection as inhibitors of Plasmodium falciparum (HB3) proliferation (AID 743347).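 Further: plate controls were DMSO vehicle wells for no effect and artemisinin wells for full effect.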 Particulars: P. falciparum HB3 in erythrocytes, SYBR Green DNA, 72 h; at 28.5 µM (top of the series) unless noted. The procedure, abridged:
as §1

Assay [7] can be described thus: High-throughput drug toxicity screening in the BPDCN cell line Gen2.2 (AID 1224824).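 Further: cells exposed to compounds for 48 h before reading.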 Particulars: Gen2.2 BPDCN cells; at 45.8 µM (top of the series) unless noted. The procedure, abridged: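 Gen2.2 cells (500/well) in phenol red-free RPMI with 10% FBS were exposed to compounds for 48 h at 37 °C, 5% CO2. Viability was read by CellTiter-Glo luminescence and normalized to DMSO (100%) and 9.2 uM bortezomib (0%).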

Assay [8] is described as follows: High-throughput drug toxicity screening in the BPDCN cell line Cal-1 (AID 1224825). Particulars: Cal-1 BPDCN cell viability, qHTS; at 45.8 µM (top of the series) unless noted. Put shortly:
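500 Cal-1 cells/well, RPMI + glutamine + 10% FBS (phenol red-free); cpd added by pin tool; 48 h, 37C, 5% CO2; CTG 15 min RT, lumi read. Normalised: DMSO 100%, bortezomib 9.2 uM 0%.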

Assay [9] is described as follows: qHTS assay for measurement of the activity of small molecule inhibitors on Zika virus induced Caspase-3 activity in human iPSC derived neural progenitor cells (hNPCs) (AID 1224857; active means well fitted curve in the direction sought with a large enough effect; an effect the other way counts as inactive or inconclusive; further: % of control where 0% means no effect; nearly all actives have a fitted effect of over 65% in size). Put shortly:
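After overnight (16–20 h) culture at 350 cells/well, hNPCs get compound, then ZIKV 2 FFU/cell one hour later. Six hours on, Caspase-Glo 3/7 is added and luminescence measured.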

Assay [10] is described as follows: qHTS assay for measurement of the activity of small molecule inhibitors on Zika virus induced Caspase-3 activity in human astrocytoma cells (AID 1224859; active means well fitted curve in the direction sought with a large enough effect; an effect the other way counts as inactive or inconclusive;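 further: plate controls were ZIKV-infected untreated cells for no effect and uninfected cells for full effect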). The procedure, abridged:
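Inhibition of Zika-induced caspase-3/7 activity: SNB-19 cells, 1 h compound pretreatment, ZIKV 2 FFU/cell for 6 h at 37 C, Caspase-Glo luminescence read-out.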

The nature of assay [11]: qHTS Assay for Identifying Gametocytocidal Compounds (AID 743244; active means well fitted curve in the direction sought with a large enough effect; an effect the other way counts as inactive or inconclusive; further: potency means the concentration at half of the fitted maximal effect;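 on max response: on the % scale 0 is the no-effect control and ±100 the full control effect; actives lower the fluorescent signal which means gametocytes are killed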). Particulars: P. falciparum 3D7 stage III-V gametocytes, alamarBlue, 72 h; max response: stronger effect = lower value. Put shortly: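 Using 20,000 stage III–V 3D7 gametocytes per well, compounds were incubated 72 h under 37 °C/5% CO2. Viability was then assessed by 24 h alamarBlue reduction, measured fluorometrically at 525/598 nm.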

Assay [12] is described as follows: qHTS assay for small molecule antagonists of the retinoid-related orphan receptor gamma (ROR-gamma) signaling pathway - cell viability counter screen (AID 720652; active means well fitted curve in the direction sought with a large enough effect in the repeat runs; an effect the other way counts as inactive or inconclusive;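 further: CHO reporter cells with doxycycline-induced ROR-gamma expression; compound exposure lasted 16 hr before ATP read; on the % scale 0 is the no-effect control and ±100 the full control effect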). Put shortly:
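Cytotoxicity is quantified via intracellular ATP (CellTiter-Glo luminescence) in doxycycline-induced CHO ROR response element-luciferase reporter cells treated with compound for 16 hr at 37 C, 5% CO2.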

A short description of assay [13]: qHTS assay for small molecule agonists of the antioxidant response element (ARE) signaling pathway measured by Nrf2-dependant transcriptional activity - cell viability counter screen (AID 720653; active means well fitted curve in the direction sought with a large enough effect in the repeat runs; an effect the other way counts as inactive or inconclusive; further: on the % scale 0 is the no-effect control and ±100 the full control effect). Particulars: ARE-bla HepG2 viability, CellTiter-Glo ATP luminescence, 16 h; max response: stronger effect = lower value. Put shortly: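 Cytotoxicity counter screen: intracellular ATP quantified by CellTiter-Glo luminescence in the same ARE-bla HepG2 plates, after 16 h compound exposure and a 2 h beta-lactamase substrate step.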

Assay [14] can be described thus: qHTS assay for cell viability of HEK293 cells (AID 743288; active means well fitted curve in the direction sought with a large enough effect; an effect the other way counts as inactive or inconclusive; further: on the % scale 0 is the no-effect control and ±100 the full control effect; nearly all actives have a fitted effect of over 50% in size). Particulars: ATP luminescence (CellTiter-Glo), 18 h; max response: stronger effect = lower value. Put shortly:
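Parental HEK293 cells were seeded at 2,000 cells/well, rested at least 5 h at 37 C, then exposed to compounds in DMSO for 18 h at 37 C. Viability was read as ATP-dependent luciferase luminescence after 30 min at room temperature.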

Assay [15] in a line: qHTS assay for cell viability of the p53RE-bla HCT-116 cell line (AID 743292; active means well fitted curve in the direction sought with a large enough effect; an effect the other way counts as inactive or inconclusive; further: on the % scale 0 is the no-effect control and ±100 the full control effect; nearly all actives have a fitted effect of over 55% in size). Put shortly:
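Luminescent ATP quantitation (CellTiter-Glo) served as the viability read-out; reagent was added after 16 h compound exposure at 37 C and read after 30 min at room temperature. Cells: p53RE-bla HCT-116, 4,000 per well.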

A short description of assay [16]: qHTS profiling for inhibitors of Plasmodium falciparum (3D7) proliferation (AID 743322).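 Further: infected erythrocytes exposed to compound for 72 h before lysis; 100% = DMSO vehicle wells and 0% = 0.29 µM artemisinin.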 Particulars: P. falciparum 3D7 proliferation; at 28.7 µM (top of the series). Put shortly: as §1

The results in this text go back to PubChem BioAssay (NCATS).

The structures appear in SMILES notation. Several values for one entry are separate records, joined by “and”; a condition that tells them apart may be missing. Equal entries are not always repeated. Results filed as inconclusive are left out. Activity calls are given as the source filed them. Unless noted, how the calls were made is not given here.

Take `CO[C@@H](C(=O)N1Cc2[nH]nc(NC(=O)c3ccc(N4CCN(C)CC4)cc3)c2C1)c1ccccc1`: in assay [1], the activity, percent of control was 24.6%. Also, the remaining proliferation (% of control), lower = more inhibition in assay [2] came to 7.25%. Further, in [3], the parasite growth, % of DMSO control is 6.06%. The parasite growth remaining, % of DMSO control (lower = more inhibition) in [4] was 12.3%. Besides, the parasite growth, % of control (lower = inhibition) in assay [5] amounted to 10.5%. Besides, in [6], the growth, % of control is 3.96%. Besides, in assay [7], the cell viability, % of control (lower = more cytotoxic) was found to be 134%. Besides, in assay [8], the viability (% of control) turned out to be 6.89%. In addition, the Potency result in [9] and in assay [10] was “inactive” each time.

Turning to `COc1cccc2c1CCCC2CCCN1CCN(C2CCCCC2)CC1` (stereo unspecified), the activity, percent of control in assay [1] turned out to be 3.08%. The remaining proliferation (% of control), lower = more inhibition in assay [2] came out at 1.97%. The molecule also showed a parasite growth, % of DMSO control in [3] of 6.86%. For the same molecule, the parasite growth remaining, % of DMSO control (lower = more inhibition) in assay [4] amounted to 54.8%. In assay [5], the parasite growth, % of control (lower = inhibition) was found to be 16.3%. This molecule came in with a growth, % of control in assay [6] of 5.02%. For the same molecule, in assay [7], the cell viability, % of control (lower = more cytotoxic) stood at 165%. In assay [8], the viability (% of control) is 11.1%. Also, the Potency result in assay [9] and in [10] was “inactive” throughout.

In the case of `CC(C)(Cc1ccc2ccccc2c1)NC[C@@H](O)COc1cccc(Cl)c1C#N`, the parasite growth, % of DMSO control in assay [3] was found to be 89.9%. Further, in assay [4], the parasite growth remaining, % of DMSO control (lower = more inhibition) turned out to be 98.5%. In addition, the parasite growth, % of control (lower = inhibition) in assay [5] was 59.5%. The cell viability, % of control (lower = more cytotoxic) in [7] was determined as 123%. Besides, in [8], the viability (% of control) stood at 12.4%. Besides, the Potency result in assay [9] and in assay [10] was “inactive” each time.

For `CC(C)(C)C(=O)Oc1ccc2c(c1)nc(NC(=O)c1cccc([N+](=O)[O-])c1)n2CCCO`, the max response in [11] is 2.9% (inactive). In [1], the activity, percent of control was 82%. Moreover, the remaining proliferation (% of control), lower = more inhibition in assay [2] was determined as 53.3%. This molecule showed a parasite growth, % of DMSO control in assay [3] of 21.2%. Besides, the parasite growth remaining, % of DMSO control (lower = more inhibition) in [4] was found to be 46.4%. In addition, the parasite growth, % of control (lower = inhibition) in assay [5] stood at 22.2%. In [6], this molecule displayed a growth, % of control of 10.6%. For the same molecule, the cell viability, % of control (lower = more cytotoxic) in assay [7] was found to be 190%. Also, the viability (% of control) in assay [8] amounted to 102%. Also, the Potency result in assay [9] and in assay [10] was “inactive” throughout.

Turning to `COC1CCC(N(C(=O)C2CCC(C)CC2)c2cc(C3=CCCCC3)sc2C(=O)O)CC1` (stereo unspecified), in [7], the cell viability, % of control (lower = more cytotoxic) stood at 66.7%. Also, the viability (% of control) in assay [8] was 89.2%. The Potency result in assay [9] and in [10] was “inactive” each time.

In turn, `COc1ccc(-n2c(C)c([N+](=O)[O-])c3ccc(O)cc32)cc1` yielded a parasite growth, % of DMSO control in [3] of 80.7%. In [4], this molecule displayed a parasite growth remaining, % of DMSO control (lower = more inhibition) of 78.7%. For the same molecule, in assay [5], the parasite growth, % of control (lower = inhibition) is 45.7%. Moreover, the cell viability, % of control (lower = more cytotoxic) in assay [7] is 46.7%. Besides, the viability (% of control) in assay [8] turned out to be 96.3%. The Potency result in assay [9] and in assay [10] was “inactive” each time.

With `O=c1[nH]cnc2c1ncn2[C@H]1CC[C@@H](CO)O1`, the Potency result in assay [12], in [15], in assay [9] and in assay [10] was “inactive” throughout. For the same molecule, the max response in assay [13] was 7.68% (inactive) and 6.47% (inactive); in assay [11] it was -6.96% (inactive); in assay [14] it was -8.26% (inactive) and -9.92% (inactive). In assay [3], this molecule gave a parasite growth, % of DMSO control of 178%. The molecule further gave a parasite growth remaining, % of DMSO control (lower = more inhibition) in [4] of 97.1%. Besides, in assay [5], the parasite growth, % of control (lower = inhibition) amounted to 101%. The same molecule returned a growth, % of control in assay [6] of 659%. The cell viability, % of control (lower = more cytotoxic) in [7] stood at 93.2%. For the same molecule, the viability (% of control) in assay [8] stood at 121%.

With `O=C(CCCCCCC(=O)Nc1ccccc1)NO`, in [7], the cell viability, % of control (lower = more cytotoxic) is 171%. Besides, the viability (% of control) in [8] was 7.8%.

`COc1ncc(-c2ccc3nccc(-c4ccnnc4)c3c2)cc1NS(=O)(=O)c1ccc(F)cc1F`: the activity, percent of control in assay [1] is -0.177%. In addition, in [2], the remaining proliferation (% of control), lower = more inhibition is -1.02%. Further, in [3], the parasite growth, % of DMSO control is 4.65%. In assay [4], this molecule returned a parasite growth remaining, % of DMSO control (lower = more inhibition) of 7.55%. Also, in assay [5], the parasite growth, % of control (lower = inhibition) stood at 6.02%. This molecule also showed a growth, % of control in [6] of 4.97%. Also, the cell viability, % of control (lower = more cytotoxic) in assay [7] came to 3.44%. Besides, the viability (% of control) in assay [8] came out at 3.33%. Also, the Potency result in [9] and in assay [10] was “inactive” each time.

Take `CN1CCN(CCOc2cc(OC3CCOCC3)c3c(Nc4c(Cl)ccc5c4OCO5)ncnc3c2)CC1`: the Potency in assay [11] is 18.7 µM (active). For the same molecule, in assay [16], the remaining parasite growth % (stronger effect = lower value) came out at 0.208%. Further, in assay [1], the activity, percent of control is 1.7%. Further, in assay [2], the remaining proliferation (% of control), lower = more inhibition is -0.659%. In assay [3], this molecule came in with a parasite growth, % of DMSO control of 5.31%. In assay [4], the parasite growth remaining, % of DMSO control (lower = more inhibition) stood at 8.1%. For the same molecule, the parasite growth, % of control (lower = inhibition) in assay [5] came out at 7.87%. Besides, the growth, % of control in assay [6] was determined as 6.19%. Also, the cell viability, % of control (lower = more cytotoxic) in [7] is 54.1%. Moreover, in assay [8], the viability (% of control) is 2.69%. Besides, the Potency entry in [9] and in assay [10] was “inactive” in each case.
